Bioassay records deposited in PubChem by National Center for Advancing Translational Sciences (NCATS).
Rows were chosen to be rich in hits. Some 3% of all compounds tested hit in one or more screens of this group.
Tau fibril FP = qHTS for Inhibitors of Tau Fibril Formation, Fluorescence Polarization; Microtubule-associated protein tau (Homo sapiens), P10636; K18 P301L tau heparin fibrillization, Alexa594 FP, 6 h; Potency, µM (titrated, usually from 57.7 µM), for inactives: at the top dose activity, negative = inhibition, actives largely listed as inhibitors; 280,000 compounds, 0.39% hits; AID 1468, 2008; note: nearly all actives have a fitted effect of over 55% in size
Target sequence (P10636 561-689 P618L limits assumed): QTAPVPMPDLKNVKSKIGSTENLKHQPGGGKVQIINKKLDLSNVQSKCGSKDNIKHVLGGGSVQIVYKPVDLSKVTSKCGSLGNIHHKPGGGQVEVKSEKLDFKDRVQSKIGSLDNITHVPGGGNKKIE
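K18 P301L tau (15 uM unlabeled/0.24 uM Alexa 594-labeled, final) + compound + heparin 20 uM final; 100 mM NaOAc pH 7; 6 hr 37 C; ThT 30 uM final added, 1 hr RT; FP ex 555/em 632 nm.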
TexasRed fluor = Total Fluorescence Counterscreen for Inhibitors of the Interaction of Thyroid Hormone Receptor and Steroid Receptor Coregulator 2 | 280,000 compounds, 0.29% hits | Potency, µM (series often up to 106 µM), without a hit: at the highest dose fluorescence change, negative = quenching | TRb/SRC2 Texas Red total fluorescence interference | AID 1479, 2009; active = well fitted curve in either direction with a large enough effect; inconclusive = small, poorly fitted or top-dose-only effect
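Human TRb ligand-binding domain at 0.6 uM with 20 nM Texas Red SRC2 peptide in Tris buffer containing 1 uM T3 and 5% DMSO, incubated with compound 5 h at ambient temperature. Total fluorescence (555/632 nm) calculated as parallel + 2 × perpendicular.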
TRb-SRC2 inh = qHTS for Inhibitors of the Interaction of Thyroid Hormone Receptor and Steroid Receptor Coregulator 2 | Thyroid hormone receptor beta (Homo sapiens), P10828 | TRbeta-SRC2 peptide binding, fluorescence polarization; receptor liganded with 1 µM T3 | Potency, µM (doses to about 106 µM), for inactives: at the top dose activity change, negative = inhibition, hits mostly inhibitors | 280,000 compounds, 0.065% hits | AID 1469, 2008;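 note: plate controls were bound peptide for no effect and peptide without receptor for full effect; nearly all actives have a fitted effect of over 50% in size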
Target sequence (P10828 whole entry, looked up): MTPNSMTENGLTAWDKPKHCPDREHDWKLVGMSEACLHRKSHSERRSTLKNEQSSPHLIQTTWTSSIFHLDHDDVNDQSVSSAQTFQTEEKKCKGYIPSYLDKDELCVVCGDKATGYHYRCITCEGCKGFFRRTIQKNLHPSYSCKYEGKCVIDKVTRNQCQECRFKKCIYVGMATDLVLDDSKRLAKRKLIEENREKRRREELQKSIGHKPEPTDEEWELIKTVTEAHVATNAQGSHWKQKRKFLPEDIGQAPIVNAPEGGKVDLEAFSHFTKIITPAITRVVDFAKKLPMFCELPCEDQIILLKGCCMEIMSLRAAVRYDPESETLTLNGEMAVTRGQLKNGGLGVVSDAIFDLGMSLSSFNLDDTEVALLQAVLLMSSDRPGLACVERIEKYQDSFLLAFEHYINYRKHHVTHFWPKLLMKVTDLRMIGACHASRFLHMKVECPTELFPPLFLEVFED
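Polarization signal, normalized between peptide-alone and full complex controls, measured compound effects on T3-liganded human TRb LBD (0.6 uM) binding 20 nM Texas Red SRC2 peptide after 5 hr.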
Tau fibril ThT = qHTS for Inhibitors of Tau Fibril Formation, Thioflavin T Binding; recombinant tau K18 P301L, heparin-induced fibrillization, ThT fluorescence; Potency, µM (doses to about 57.4 µM), inactives show top-dose activity, negative = inhibition, hits mostly inhibitors; 270,000 compounds, 2.1% hits; AID 1460, 2008; note: nearly all actives have a fitted effect of over 55% in size
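Aggregation was driven by heparin (20 uM final) acting on recombinant tau […] bearing P301L in 100 mM sodium acetate pH 7; fibrils were detected with Thioflavin T.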
Tau fluor cs = Counterscreen qHTS for Inhibitors of Tau Fibril Formation, Fluorescence Polarization | tau K18 P301L Alexa594 fluorescence, heparin fibrillization | Potency, µM (titrated, usually from 57.7 µM), for inactives: top-dose activity change, negative = decrease | 280,000 compounds, 0.93% hits | AID 1463, 2008; note: nearly all actives have a fitted effect of over 55% in size
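Human tau K18 P301L (15 uM unlabeled, 0.24 uM Alexa 594-labeled) in 100 mM sodium acetate pH 7 with 20 uM heparin, 6 hr at 37 C. ThT 30 uM added, 1 hr ambient; Alexa 594 FP and total fluorescence read at 555/632 nm.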
Numbers without * were called inactive; ? = inconclusive; · = no result shown; [ ] = another dose, or the depositor's remark. Unless noted, calls come from the whole dose curve; as a rule, active = well fitted curve in the direction sought with a large enough effect; inconclusive = small, poorly fitted or top-dose-only effect, or another doubt; inactive = no such curve, though single readings can be large; an effect the other way counts as inactive or inconclusive. Unless noted, % is set by controls: 0 for no effect and ±100 for the full control effect; potency is the fitted concentration of half-maximal effect.

SMILES	Tau fibril FP	TexasRed fluor	TRb-SRC2 inh	Tau fibril ThT	Tau fluor cs
C=CC[C@@H]1C=C[C@@H](O/N=C2/[C@H]3O[C@@H]3[C@@H](O)[C@H]3[C@H]2CCn2c(=O)n(-c4ccccc4)c(=O)n23)[C@@H](CO)O1	-3%[11.6 µM]	-4%[11.2 µM]	3%[11.2 µM]	-5%[11.5 µM]	-6%[11.6 µM]
COc1ccc(NC(=S)Nc2ccc3nsnc3c2)cc1	-17%	-2%	0%	11µM*	?
O=C(Cn1c(=O)n(Cc2ccco2)c(=O)c2ccc(C(=O)NC3CCCC3)cc21)Nc1ccc(F)cc1	16µM*	-2%	-8%	?	?
Cc1ccccc1Cn1ccn(-c2ccc(F)c(F)c2)c(=O)c1=O	3%	6%	-5%	-12%	6%
CCC1=Nc2ccccc2NC2=C1C(=O)CCC2	?	4%	-26%	25µM*	?
COc1ccc(N2CCN(C(=O)CN3CCSc4ccccc43)CC2)cc1	-2%	-5%	-4%	?	-20%
CCCc1cc(-c2[nH]ncc2-c2ccc3c(c2)OCCCO3)c(O)cc1OC	-13%	-7%	1%	?	10µM*[quencher]
C=C1CCC(O)C/C1=C/C=C1\CCC[C@]2(C)[C@@H]([C@H](C)/C=C/[C@H](C)C(C)C)CC[C@@H]12 (stereo partly specified)	·	2%	2%	·	·
CCN(C(=O)C1CCCN(c2ncnc3c2nc2n3CCCCC2)C1)c1cccc(C)c1 (stereo unspecified)	-10%	-9%	3%	-7%	0%
Cc1c(C(=O)N(Cc2ccc(N(C)C)cc2)Cc2ccco2)oc2cc(Br)ccc12	?	3%	-6%	-17%	?
CC(C)CC(=O)n1nc(-c2ccco2)nc1NCc1ccc(Cl)cc1	-8%	-9%	5%	-2%	-11%
Cc1[nH]c2ccccc2c1/C=N/Nc1ccccn1	7%	-4%	-1%	10µM*	16µM*[quencher]
O=c1oc2ccccc2c(O)c1Cc1cc(Cl)c2cccnc2c1O	?	-9%	-2%	14µM*	?
CCCn1c(/N=C/c2c[nH]c3ccccc23)nc2ccccc21	?	3%	2%	-7%	?
CCOc1ccc(N=Nc2c(=O)[nH]n3c(=O)cc(C)[nH]c23)cc1	8%	-17%	-1%	3.5µM*	-13%
COC(=O)c1cc(NC(=O)c2cc(-c3ccc(C(F)(F)F)cc3)oc2C(F)(F)F)ccc1N1CCOCC1	8%	-1%	2%	·	1µM*[quencher]
O=C(O)c1ccc(N2C(=O)/C(=C/C=C/c3ccccc3)SC2=S)cc1	3%	3%	-6%	?	-3%
CC(C)c1ccc(NC(=O)CSc2nc(=O)n(Cc3cccnc3)c3c2CCC3)cc1	2%	-3%	-5%	-14%	-3%
O=C(O/N=C\c1ccc(N2CCCCC2)c([N+](=O)[O-])c1)c1ccc(Cl)cc1Cl	-2%	0%	-7%	5µM*	-25%
COc1ccc(N=C2SCC(c3ccc(C)cc3)=NN2CCO)cc1	13%	-4%	4%	?	?
CC1CCN(S(=O)(=O)c2ccc3c(c2)CCN3C(=O)Nc2ccc(Br)cc2)CC1	?	-1%	5%	?	?
COc1ccccc1N/C=C/c1onc(C)c1[N+](=O)[O-]	1%	-1%	-1%	?	-12%
O=C(Nc1cccc(C(F)(F)F)c1)Nc1ccc(N2CCCC2)c(S(=O)(=O)Nc2ccccc2Cl)c1	?	1%	5%	?	2.5µM*[quencher]
O=C(CSCc1nc2ccccc2[nH]1)Nc1ccc(Oc2ccccc2)cc1	?	1%	2%	-9%	?
Cc1ccc(-c2nc(N)sc2C)cc1	15%	-2%	-1%	-17%	-10%
SMILES	Tau fibril FP	TexasRed fluor	TRb-SRC2 inh	Tau fibril ThT	Tau fluor cs
COc1ccc(N=C2NC(=O)/C(=C\C=C\c3ccco3)S2)cc1	?	-27%	2%	8.9µM*	?
C=CCN1c2ccccc2[C@]23C[C@@H](C(=O)OC)N(S(=O)(=O)c4ccc(Br)cc4)C2=NC(C(=O)OC)=C(C(=O)OC)[C@H]13	-8%[11.6 µM]	1%[11.2 µM]	6%[11.2 µM]	3%[11.5 µM]	-4%[11.6 µM]
CC1CN(C(=O)N2CCC(C(=O)NC3CCCCCC3)CC2)c2cc(Cl)ccc2O1 (stereo unspecified)	?	1%	-3%	20µM*	?
COc1ccc(NC(=O)c2cc3c(Cl)nc4ccccc4c3s2)cc1OC	7%	-2%	1%	?	4.5µM*[quencher]
CCN1CCN(Cc2ccc(NC(=O)c3cc(NC(=O)c4cncc(-c5ccc(C#N)cc5)c4)cc(OC)c3)cc2C(F)(F)F)CC1	8.9µM*	-5%	-1%	-1%	?
Cc1ccc(CSc2nc3ccc(NC(=O)C(C)C)cc3s2)cc1	-9%	?	-3%	-3%	-16%
CC(C)C[C@@H](CC(=O)N[C@@H](CCC(=O)O)CC(=O)O)NC(=O)[C@@H]1CNCC[C@H]1NC(=O)C[C@@H](NC(=O)C[C@H](CO)NC(=O)[C@@H]1CNCC[C@H]1N)C(C)C	2%	0%	-6%	-3%	0%
Nc1n[nH]c(=S)n1/N=C1/C(=O)Nc2ccccc21	?	-10%	1%	18µM*	-25%
O=C1CC(N2CCOCC2)=NN1c1ccc([N+](=O)[O-])cc1	2%	-2%	0%	7.1µM*	?
O=C(CSc1nnc(-c2ccccc2)c(-c2ccccc2)n1)NCc1ccco1	7%	-2%	-1%	-9%	-3%
C/C(=N/Nc1ccc(F)cc1)c1ccc(Cl)s1	7%	10%	6%	?	14µM*[quencher]
COC(=O)c1cc(Cl)ccc1NC(=O)CSc1ncc(S(=O)(=O)c2ccc(Br)cc2)c(=O)[nH]1	?	6%	9%	32µM*	-17%
Cc1ccccc1C(=O)Nc1cccc(OCc2cc(=O)n3c4c(sc3n2)CCCC4)c1	-1%	-2%	-7%	-16%	-27%
O=c1c(O)c(-c2ccc(O)c(O)c2)oc2cc(O)ccc12	9%	-1%	-4%	5µM*	?
CCCOc1ccc(CN2C(=O)C(=O)c3cccc(C)c32)cc1	-3%	-3%	-9%	18µM*	-26%
Oc1cccc(/C=N/NC(=S)Nc2cccnc2)c1O	9%	-8%	3%	4%	5%
O=C(COC(=O)c1cc(-c2ccccc2)nc2ccccc12)Nc1ccc2c(c1)OCO2	?	-8%	-2%	-4%	?
CC1(OC(=O)c2cccs2)C(=O)C=C2C=C(c3ccsc3)OC=C2C1=O (stereo unspecified)	?	0%	2%	-2%	-4%
CCOc1cccc(CC(=O)Nc2ccc3nc(N4CCCCC4)cc(C)c3c2)c1OCC	?	0%	-8%	?	?
CC(=O)c1cccc(NC(=O)C(OC(=O)c2ccccc2NS(=O)(=O)c2cccs2)c2ccccc2)c1 (stereo unspecified)	18µM*	0%	-7%	13%	?
